# The campaign covered roughly 1,200 compounds. About 950 (79%) were called active. The set was probably picked from earlier hits. A selection follows. Potency and affinity values are given separately. Unmarked numbers belong to inactive results.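 Rule for the calls: active = signal rises and fitted curve reaches 40% activity at or below the top valid tested dose, in every replicate test; inconclusive = replicate tests give mixed calls; inactive = the rest, including activity in the opposite direction.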
# Test: Bmi1-luciferase reporter activators in mESC, dose response, esBAF inhibitor project, mouse embryonic stem cells, cherry-pick (AID 651717);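 note: luciferase knocked into Bmi1 locus with EF-1a renilla as cell number control; rising ratio signals esBAF inhibition which derepresses Bmi1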
# Details: firefly/renilla ratio, 24 h, hits give high values; at 35 µM unless noted
row,Compound,max activity
1,O=C(CCCc1ccccc1)Nc1ccccc1C(F)(F)F,21.6%
2,C[C@@H]1CN([C@@H](C)CO)C(=O)c2cc(NC(=O)Nc3ccc4c(c3)OCO4)ccc2O[C@@H](C)CCCCO[C@H]1CN(C)C(=O)Nc1ccccc1,33.3%
3,C[C@@H]1CCCCO[C@H](CN(C)C(=O)Nc2ccc(F)cc2)[C@H](C)CN([C@@H](C)CO)C(=O)c2cc(NC(=O)Nc3ccc4c(c3)OCO4)ccc2O1,7.08% [at 1 µM]
4,O=S(=O)(c1cccs1)N1CN(Cc2ccc(Cl)cc2)c2nc3ccccc3nc21,-33.7%
5,COc1ccc(-c2nn(-c3ccccc3)cc2/C=C(\CC(=O)O)c2nc3ccccc3s2)cc1OC,26.9%
6,C[C@@H]1CCCCO[C@@H](CN(C)S(=O)(=O)c2cn(C)cn2)[C@H](C)CN([C@H](C)CO)C(=O)c2cc(NC(=O)Nc3ccc4c(c3)OCO4)ccc2O1,-9.02% [at 2.1 µM]
7,CN(c1ccc(O)cc1)S(=O)(=O)c1ccc2ccccc2c1,14.3% [at 8 µM]
8,CCCN(Cc1ccc(C)cc1)C(=O)c1ccc(CNS(=O)(=O)c2ccc(C(C)=O)cc2)cc1,33.1% [at 16 µM]
9,COc1cccc(CN(C(=O)c2cc3ccccc3oc2=O)C2CC2)c1,35% [at 8 µM]
10,O=C1NC[C@H](c2ccccc2)OC(=O)[C@@H](Cc2ccc(F)cc2)C/C=C\C[C@H]1CC(=O)N(CCO)Cc1ccccc1,25.5%
11,COC(=O)c1ccc2c(=O)n(CC3CCCO3)c(SCC(=O)Nc3ccccc3Cl)nc2c1 (centres undefined),24.8% [at 8 µM]
12,C[C@@H]1CCCCO[C@@H](CN(C)C(=O)Nc2cccc3ccccc23)[C@H](C)CN([C@H](C)CO)C(=O)c2cc(NC(=O)C3CCCCC3)ccc2O1,28.2% [at 16 µM]
13,COc1ccc(CNC(=O)N(C)C[C@@H]2OCc3ccccc3-c3c(n(C)c4ccccc34)C(=O)N([C@H](C)CO)C[C@@H]2C)cc1,-26.4% [at 30 µM]
14,COc1ccc(-c2cc(C(=O)N3CCCCCC3)no2)cc1OC,32.3%
15,CS(=O)(=O)NN1C(=O)c2ccccc2NC1c1cc2ccccc2nc1Cl (centres undefined),18.4%
16,COc1ccc(C(=O)O/N=C(\N)c2ccc(OC)c(OC)c2)c(OC)c1,34.8%
17,O=C(NCC[C@@H]1CC[C@@H](NC(=O)Nc2cc(F)ccc2F)[C@H](CO)O1)Nc1ccc(Cl)cc1,-11.9% [at 16 µM]
18,O=C(NCC[C@@H]1CC[C@H](NC(=O)Nc2cc(F)ccc2F)[C@H](CO)O1)Nc1ccc(Cl)cc1,29.7%
19,C[C@@H]1CN([C@H](C)CO)C(=O)c2c(c3ccccc3n2C)-c2ccccc2CO[C@H]1CN(C)C(=O)Nc1ccc2c(c1)OCO2,-14.5%
20,CC(C)c1ccc(NC(=O)c2ccccc2NC(=O)C2CCCCC2C(=O)O)cc1 (centres undefined),41%
21,Cc1cccc(NC2SC(=O)N(c3ccccc3)C2=O)c1 (centres undefined),37.5%
22,O=C(/C=C/NNC(=O)c1ccccc1O)c1ccccc1,4.98% [at 4.2 µM]
23,CCn1c(CCNC(=O)c2cccs2)nnc1SCC(=O)Nc1nc(-c2ccccc2)cs1,32.7%

row,Compound,max activity
1,C[C@@H]1CCCCO[C@@H](CN(C)C(=O)Nc2ccccc2)[C@@H](C)CN([C@@H](C)CO)C(=O)c2cc(NC(=O)Nc3ccc4c(c3)OCO4)ccc2O1,13.1% [at 16 µM]
2,C[C@@H]1CCCCO[C@@H](CN(C)C(=O)Nc2cccc3ccccc23)[C@H](C)CN([C@H](C)CO)C(=O)c2cc(NC(=O)Cc3ccccc3)ccc2O1,-4.4% [at 2.1 µM]
3,Brc1ccc(N=C/C=C/C=C/Nc2ccc(Br)cc2)cc1,9.66% [at 4.2 µM]
4,C[C@H](CO)N1C[C@H](C)[C@@H](CN(C)S(=O)(=O)c2cccs2)Oc2c(NC(=O)Nc3ccc4c(c3)OCO4)cccc2C1=O,-24.2%
5,COc1cccc(-c2cnc(C(O)c3ccc(F)cc3)[nH]2)c1 (centres undefined),32% [at 8 µM]
6,CCc1ccc(C(O)c2ncc(-c3cccc(F)c3)[nH]2)cc1 (centres undefined),-31.3%
7,OC(c1ccccc1)c1ncc(-c2ccccc2F)[nH]1 (centres undefined),-21.5%
8,Cc1ccc(S(=O)(=O)N2CCOCC2)cc1C(=O)Nc1ccc(-c2cn3ccsc3n2)cc1,-8.19%
9,CC(C)c1ccc(Nc2ncc3c(n2)CCN(C(=O)Nc2ccc(F)c(Cl)c2)C3)cc1,20.6%
10,N#Cc1cccc(NC(=O)c2cc(C3CCCCN3S(=O)(=O)c3cccc4cccnc34)on2)c1 (centres undefined),-16.3%
11,O=C(Nc1ccc(F)c(Cl)c1)c1cc(C2CCCN(S(=O)(=O)c3cccc4cccnc34)C2)on1 (centres undefined),29.2% [at 16 µM]
12,COC(=O)c1ccc(-c2ccc(OC)c([C@H]3[C@H]4C=CC[C@@H](C)[C@@H]4C(=O)N3Cc3ccccc3)c2)cc1,-14.1%
13,O=C1C2C(c3cccc(/C=C/c4ccccc4)c3)CC=CC2C(c2ccc3ccccc3c2)N1Cc1ccccc1 (centres undefined),17.2%
14,CN(C)C(=O)CCc1ccc2c3c([nH]c2c1)[C@]1(CCc2ccccc2)[C@@H](C(=O)N2CCCCC2)C[C@H](CC(=O)NCCC2=CCCCC2)C(=O)N1CC3,-35% [at 8 µM]
15,C[C@H](CO)N1C[C@H](C)[C@@H](CN(C)C(=O)Nc2ccc3c(c2)OCO3)Oc2ncc(C#CC3(O)CCCC3)cc2C1=O,-4.31% [at 16 µM]
16,C[C@H](CO)N1C[C@H](C)[C@H](CN(C)C(=O)Nc2ccc3c(c2)OCO3)Oc2c(NS(=O)(=O)c3ccccc3)cccc2C1=O,-12.7%
17,C[C@@H]1CCCCO[C@H](CN(C)S(=O)(=O)c2cn(C)cn2)[C@@H](C)CN([C@@H](C)CO)C(=O)c2cc(NC(=O)Nc3ccc4c(c3)OCO4)ccc2O1,-8.77% [at 8 µM]
18,C[C@H](CO)N1C[C@H](C)[C@@H](CN(C)S(=O)(=O)c2cn(C)cn2)Oc2c(NC(=O)Nc3ccc4c(c3)OCO4)cccc2C1=O,-22.8%
19,Cc1ccc(S(=O)(=O)N[C@H]2CC[C@@H](CCNC(=O)Nc3ccc(Cl)cc3)O[C@H]2CO)cc1,-11.4%
20,O=C(NCC[C@H]1CC[C@H](NC(=O)Nc2cc(F)ccc2F)[C@H](CO)O1)Nc1ccc(Cl)cc1,31.4%
21,C[C@H]1CN([C@@H](C)CO)C(=O)c2c(c3ccccc3n2C)-c2ccccc2CO[C@H]1CN(C)C(=O)Nc1ccc2c(c1)OCO2,-25.1%
22,Cc1noc(C)c1NC(=O)N(C)C[C@@H]1Oc2ncc(C#CC3CC3)cc2C(=O)N([C@@H](C)CO)C[C@H]1C,9.7% [at 8 µM]
23,O=C(Cc1ccc(Cl)cc1)NC1CCCCCC1,37.5%

row,Compound,max activity
1,CC(C)NC(=O)N(C)C[C@@H]1OCCCC[C@H](C)Oc2ccc(NC(=O)Nc3ccc4c(c3)OCO4)cc2C(=O)N([C@H](C)CO)C[C@@H]1C,11.4% [at 0.5 µM]
2,CS(=O)(=O)Nc1ccc(C2=NN(S(C)(=O)=O)C(c3cccs3)C2)cc1 (centres undefined),36.3% [at 16 µM]
3,COc1ccc(S(=O)(=O)N2Cc3ccccc3CC2C(=O)Nc2ccc3c(c2)OCO3)cc1 (centres undefined),17% [at 4.2 µM]
4,Cc1nc2cc(C(=O)O)ccc2s1,22% [at 16 µM]
5,CN(C(=O)c1cc2c(s1)-c1ccccc1S(=O)(=O)C2)c1ccccc1,29.1%
6,N=C1/C(=C/c2ccc(OCc3ccccc3)cc2)C(=O)N=C2SC(CC(=O)N3CCOCC3)=NN12,23.9%
7,Cc1ccc(COc2ccccc2C(=S)N2CCCC2)cc1,28.7%
8,C[C@H]1CN([C@@H](C)CO)C(=O)c2cccc(NC(=O)Nc3ccc(C(F)(F)F)cc3)c2O[C@@H]1CN(C)C,14.9% [at 8 µM]
9,C[C@H](CO)N1C[C@H](C)[C@H](CN(C)C(=O)Nc2ccc3c(c2)OCO3)OCc2ccccc2-c2c(n(C)c3ccccc23)C1=O,-46.6%
10,CO[C@@H]1CN(C)C(=O)c2ccc(NC(=O)c3nc4ccccc4s3)cc2OC[C@@H](C)N(Cc2cccnc2)C[C@H]1C,18.5%
11,C[C@@H]1CN([C@@H](C)CO)C(=O)c2cc(NC(=O)Cc3cn(C)c4ccccc34)ccc2O[C@H]1CN(C)C(=O)Nc1ccc2c(c1)OCO2,9.93% [at 8 µM]
12,CO[C@@H]1CN(C)C(=O)c2ccc(NC(=O)c3nc4ccccc4s3)cc2OC[C@@H](C)N(Cc2cncnc2)C[C@H]1C,21% [at 16 µM]
13,COc1cccc(C(=O)Nc2ccc3c(c2)OC[C@@H](C)N(CCc2ccccc2)C[C@@H](C)[C@H](OC)CN(C)C3=O)c1,9.35% [at 1 µM]
14,CCCNC(=O)Nc1ccc2c(c1)OC[C@@H](C)N(Cc1ccc(-c3ccccn3)cc1)C[C@@H](C)[C@H](OC)CN(C)C2=O,-20.1%
15,C[C@H](CO)N1C[C@H](C)[C@@H](CN(C)Cc2ccc(-c3ccccc3)cc2)Oc2ccc(NC(=O)CCCCCC(=O)Nc3ccccc3N)cc2CC1=O,16.8% [at 16 µM]
16,CO[C@@H]1CN(C)C(=O)c2ccc(NC(=O)c3nc4ccccc4s3)cc2OC[C@@H](C)N(Cc2ccncc2)C[C@H]1C,38.8%
17,CC(C)(C)C(=O)[C@H]1[C@H](c2ccccc2)[C@@]2(N=C(c3ccccc3)OC2=O)C2c3ccccc3C=NN21 (some centres undefined),19% [at 16 µM]
18,CC1CCCN(C(=O)c2ccc(Cl)c(S(=O)(=O)N3CCCCCC3)c2)C1 (centres undefined),6.03% [at 4.2 µM]
19,O=C(NCCc1ccc(F)cc1)c1cccc(NC(=O)c2ccccc2)c1,21.2%
20,O=C(CNc1ccccc1F)Nc1cccc2ccccc12,-8.82%
21,C[C@H]1CCCCO[C@H](CN(C)S(=O)(=O)c2cn(C)cn2)[C@@H](C)CN([C@@H](C)CO)C(=O)c2cc(NC(=O)Nc3ccc4c(c3)OCO4)ccc2O1,-6.42% [at 0.5 µM]
22,O=C(c1cc(COc2ccc(F)cc2F)on1)N1CC2C[C@@H]3CC1C[C@H](C2)C3,35.9% [at 16 µM]
23,C[C@@H]1CN([C@H](C)CO)C(=O)c2cc(NC(=O)Nc3ccc4c(c3)OCO4)ccc2O[C@@H](C)CCCCO[C@@H]1CN(C)S(=O)(=O)c1cn(C)cn1,-6.88% [at 1 µM]

# — PubChem BioAssay AID651717 (Broad Institute, 2012)
